Data published in PubChem BioAssay (NCATS).
Active and inactive are the calls of the source. Where a call stands in place of a potency, no number is given. The call rests on the fitted dose curve; in most records, active means well fitted inhibition curve with a large enough effect; inconclusive means small, poorly fitted or top-dose-only effect; inactive means flat fitted curve, though single readings scatter.

Target: Luciferin 4-monooxygenase (Photinus pyralis) (UniProt P08659)
Test: Primary firefly luciferase (FLuc) qHTS assay for identification of artifact compounds. (AID 1845220); further: nearly all actives have a fitted effect of over 60% in size
Details: purified firefly luciferase, luminescence, 5 min; series mostly up to 54.1 µM
How it was run: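 D-luciferin and ATP (10 uM each, final) in Tris acetate buffer pH 7.6 were incubated with compounds for 15 min at room temperature. The reaction was started with 10 nM Photinus pyralis luciferase and luminescence read after 5 min. Percent inhibition was fitted to a 4-parameter Hill equation.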

| SMILES | Potency |
| --- | --- |
| C=C1C(=O)O[C@@H]2C[C@]3(C)[C@@H](CCC(C)O)[C@@H]3C[C@H]12 (stereo partly drawn) | inactive |
| CC(=O)O[C@@H]1C2=C(O)C(=O)[C@](C)(OC(C)=O)C(=O)C2=CO[C@@]12O[C@@H](C)CC[C@H]2OC(C)=O | inactive |
| NC(=O)N1CCC(CC(=O)N2CCC(C3c4ncc(Br)cc4CCc4cc(Cl)cc(Br)c43)CC2)CC1 (stereo not drawn) | inactive |
| C/C=C(/C)C(=O)O[C@H]1C=C(CO)C(=O)[C@H](OC(=O)/C(C)=C/CO)[C@H]1C(C)C | inactive |
| O=C(NC1CCN(CCCCC2(C(=O)NCC(F)(F)F)c3ccccc3-c3ccccc32)CC1)c1ccccc1-c1ccc(C(F)(F)F)cc1 | inactive |
| CC(C)C[C@@H](C(=O)N[C@@H](Cc1ccc(OCc2ccccc2)cc1)C(=O)NC(C)(C)C)N(C)Cc1ccc(C(C)(C)C)cc1 | inactive |
| COc1cc(-c2cn(C3CCc4c(F)cccc4N(CC(F)(F)F)C3=O)nn2)ccc1-n1cnc(C)c1 (stereo not drawn) | inactive |
| CC(=O)OC[C@]12[C@H](OC(C)=O)C(=O)[C@@H]3[C@@H](O)[C@@]14O[C@@]3(C)COC(=O)c1cccnc1[C@@H](C)[C@H](C)C(=O)O[C@@H]([C@H](O)[C@@H]2OC(C)=O)[C@]4(C)O | inactive |
| NCCOc1cc(C(=O)Nc2cc(OCCN)c3ccccc3n2)nc(C(=O)Nc2cc(OCCN)c3ccccc3n2)c1 | inactive |
| Cc1c(C(=O)NCc2cccnc2)nn(-c2ccc(Cl)cc2Cl)c1-c1ccc(Cl)cc1 | inactive |
| O=C1Nc2ccccc2-c2nc3ccccc3c(=O)n2-c2c(O)cccc21 | inactive |
| COc1ccc([C@H](Cc2ccncc2)c2ccccc2)cc1OC1CCCC1 | inactive |
| CCN(CC)CCCCCCNc1cc(OC)cc2c(C)ccnc12 | inactive |
| C=C(C(=O)O)[C@@H]1CC=C(CCC(C)=O)[C@@H](C)CC1 | inactive |
| COc1ccccc1C(=O)Nc1cc2c(cc1N1CCCC1)n(C)c(=O)n2C | inactive |
| COc1ccc(-c2ccccc2)cc1NS(=O)(=O)c1cc(Cl)cc(Cl)c1O | inactive |
| N#Cc1cnc2c(Cl)cc(NCc3cn(CCN4CCCCCC4)nn3)cc2c1Nc1ccc(F)c(Cl)c1 | inactive |
| C=C1C(=O)O[C@@H]2C[C@H](C)[C@@H]3CC(=O)[C@H](O)[C@@]3(C)C[C@H]12 | inactive |
| CC1(C)SCCN(S(=O)(=O)c2ccc(Oc3ccncc3)cc2)[C@H]1C(=O)NO | inactive |
| COc1cc2c(cc1OCCCN1CCCC1)N=C(N)C21CCC1 | inactive |

| SMILES | Potency |
| --- | --- |
| CCn1c(=O)c(-c2ccc(-c3cncs3)cc2Cl)cc2cnc(Nc3ccc(N4CCN(C)CC4)cc3)nc21 | inactive |
| Cc1[nH]c2ccc(F)cc2c1-c1nc2c3cccnc3c3ncccc3c2[nH]1 | inactive |
| CNCCC(c1cccs1)c1ccc(O)c2ccccc12 (stereo not drawn) | inactive |
| Cc1ccc(NC(=O)C(C)C)cc1C1CCN(Cc2ccc(Oc3ccc(F)c(F)c3)cc2)CC1 | inactive |
| O=C(NO)c1ccc(CC(=O)N(CCO)c2ccccc2)cc1 | inactive |
| C#CCNCc1cc2cc(OCc3ccccc3)ccc2[nH]1 | inactive |
| CN1CC[C@@H](c2c(O)cc(O)c3c(=O)cc(-c4ccc(C(F)(F)F)cc4Cl)oc23)[C@@H]1CO | inactive |
| Cc1[nH]c(/C=C2\C(=O)Nc3ccc(F)cc32)c(C)c1C(=O)NCCN1CCCC1 | inactive |
| C/C1=C/CCC2=CC(OC2=O)C(C)(C)/C=C/C1=O (stereo not drawn) | inactive |
| CC(C)c1cccc(C(C)C)c1NC(=O)Nc1ccc(Sc2ccc([N+](=O)[O-])cc2)cc1 | inactive |
| C=C1C(=O)O[C@@H]2/C=C(\CO)CC/C=C(/C=O)C[C@@H](O)[C@@H]12 | inactive |
| CC1CCCC[C@H]2C(=O)C=C[C@H](O)[C@@H]2CC(=O)O1 (stereo partly drawn) | inactive |
| C/C=C/[C@@H]1C=C[C@@H]2C[C@H](C)CC[C@H]2[C@]1(C)/C(O)=C1/C(=O)[C@@H](CO)N(C)C1=O | inactive |
| CCC(CC)Nc1nc(C)c(-c2ccc(OC(F)(F)F)cc2OC)nc1OC | inactive |
| CCOC(=O)c1cnn(-c2ccccc2)c1NC(=O)c1cc2nc(-c3ccco3)cc(C(F)(F)Cl)n2n1 | inactive |
| CC(O)C(C)n1ncn(-c2ccc(N3CCN(c4ccc(OCC5COC(Cn6cncn6)(c6ccc(Cl)cc6Cl)O5)cc4)CC3)cc2)c1=O (stereo not drawn) | inactive |
| CN(C)[C@@H]1CCc2[nH]c3ccc(NC(=O)c4ccc(F)cc4)cc3c2C1 | inactive |
| C[C@@H](NC(=O)C(=O)c1c[nH]c2ccc([N+](=O)[O-])cc12)c1ccccc1 | inactive |
| Clc1ncoc1-c1c[nH]c2ccccc12 | inactive |

Tested on: Nanoluciferase (engineered Oplophorus gracilirostris luciferase)
Test: Primary Nanoluciferase (NLuc) qHTS assay for identification of artifact compounds. (AID 1845222); further: potency means the concentration at half of the fitted maximal effect
Details: NLuc-conditioned medium, Nano-Glo luminescence, 5 min; series mostly up to 54.1 µM
How it was run: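 Diluted conditioned medium from NLuc-expressing S16 cells treated with compounds for 15 min at room temperature, then Nano-Glo substrate added; luminescence read after 5 min. Percent inhibition versus no-enzyme and DMSO controls fitted to 4-parameter Hill equation.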

| SMILES | Potency |
| --- | --- |
| C=C1C(=O)O[C@@H]2C[C@]3(C)[C@@H](CCC(C)O)[C@@H]3C[C@H]12 (stereo partly drawn) | inactive |
| CC(=O)O[C@@H]1C2=C(O)C(=O)[C@](C)(OC(C)=O)C(=O)C2=CO[C@@]12O[C@@H](C)CC[C@H]2OC(C)=O | inactive |
| NC(=O)N1CCC(CC(=O)N2CCC(C3c4ncc(Br)cc4CCc4cc(Cl)cc(Br)c43)CC2)CC1 (stereo not drawn) | inactive |
| C/C=C(/C)C(=O)O[C@H]1C=C(CO)C(=O)[C@H](OC(=O)/C(C)=C/CO)[C@H]1C(C)C | inactive |
| O=C(NC1CCN(CCCCC2(C(=O)NCC(F)(F)F)c3ccccc3-c3ccccc32)CC1)c1ccccc1-c1ccc(C(F)(F)F)cc1 | inactive |
| CC(C)C[C@@H](C(=O)N[C@@H](Cc1ccc(OCc2ccccc2)cc1)C(=O)NC(C)(C)C)N(C)Cc1ccc(C(C)(C)C)cc1 | inactive |
| COc1cc(-c2cn(C3CCc4c(F)cccc4N(CC(F)(F)F)C3=O)nn2)ccc1-n1cnc(C)c1 (stereo not drawn) | inactive |
| CC(=O)OC[C@]12[C@H](OC(C)=O)C(=O)[C@@H]3[C@@H](O)[C@@]14O[C@@]3(C)COC(=O)c1cccnc1[C@@H](C)[C@H](C)C(=O)O[C@@H]([C@H](O)[C@@H]2OC(C)=O)[C@]4(C)O | inactive |
| NCCOc1cc(C(=O)Nc2cc(OCCN)c3ccccc3n2)nc(C(=O)Nc2cc(OCCN)c3ccccc3n2)c1 | inactive |
| Cc1c(C(=O)NCc2cccnc2)nn(-c2ccc(Cl)cc2Cl)c1-c1ccc(Cl)cc1 | inactive |
| O=C1Nc2ccccc2-c2nc3ccccc3c(=O)n2-c2c(O)cccc21 | inactive |
| COc1ccc([C@H](Cc2ccncc2)c2ccccc2)cc1OC1CCCC1 | inactive |
| CCN(CC)CCCCCCNc1cc(OC)cc2c(C)ccnc12 | inactive |
| C=C(C(=O)O)[C@@H]1CC=C(CCC(C)=O)[C@@H](C)CC1 | inactive |
| COc1ccccc1C(=O)Nc1cc2c(cc1N1CCCC1)n(C)c(=O)n2C | inactive |
| COc1ccc(-c2ccccc2)cc1NS(=O)(=O)c1cc(Cl)cc(Cl)c1O | 7.38 µM (active) |
| N#Cc1cnc2c(Cl)cc(NCc3cn(CCN4CCCCCC4)nn3)cc2c1Nc1ccc(F)c(Cl)c1 | inactive |
| C=C1C(=O)O[C@@H]2C[C@H](C)[C@@H]3CC(=O)[C@H](O)[C@@]3(C)C[C@H]12 | inactive |
| CC1(C)SCCN(S(=O)(=O)c2ccc(Oc3ccncc3)cc2)[C@H]1C(=O)NO | inactive |
| COc1cc2c(cc1OCCCN1CCCC1)N=C(N)C21CCC1 | inactive |

| SMILES | Potency |
| --- | --- |
| CCn1c(=O)c(-c2ccc(-c3cncs3)cc2Cl)cc2cnc(Nc3ccc(N4CCN(C)CC4)cc3)nc21 | inactive |
| Cc1[nH]c2ccc(F)cc2c1-c1nc2c3cccnc3c3ncccc3c2[nH]1 | inactive |
| CNCCC(c1cccs1)c1ccc(O)c2ccccc12 (stereo not drawn) | inactive |
| Cc1ccc(NC(=O)C(C)C)cc1C1CCN(Cc2ccc(Oc3ccc(F)c(F)c3)cc2)CC1 | inactive |
| O=C(NO)c1ccc(CC(=O)N(CCO)c2ccccc2)cc1 | inactive |
| C#CCNCc1cc2cc(OCc3ccccc3)ccc2[nH]1 | inactive |
| CN1CC[C@@H](c2c(O)cc(O)c3c(=O)cc(-c4ccc(C(F)(F)F)cc4Cl)oc23)[C@@H]1CO | inactive |
| Cc1[nH]c(/C=C2\C(=O)Nc3ccc(F)cc32)c(C)c1C(=O)NCCN1CCCC1 | inactive |
| C/C1=C/CCC2=CC(OC2=O)C(C)(C)/C=C/C1=O (stereo not drawn) | inactive |
| CC(C)c1cccc(C(C)C)c1NC(=O)Nc1ccc(Sc2ccc([N+](=O)[O-])cc2)cc1 | inactive |
| C=C1C(=O)O[C@@H]2/C=C(\CO)CC/C=C(/C=O)C[C@@H](O)[C@@H]12 | inactive |
| CC1CCCC[C@H]2C(=O)C=C[C@H](O)[C@@H]2CC(=O)O1 (stereo partly drawn) | inactive |
| C/C=C/[C@@H]1C=C[C@@H]2C[C@H](C)CC[C@H]2[C@]1(C)/C(O)=C1/C(=O)[C@@H](CO)N(C)C1=O | inactive |
| CCC(CC)Nc1nc(C)c(-c2ccc(OC(F)(F)F)cc2OC)nc1OC | inactive |
| CCOC(=O)c1cnn(-c2ccccc2)c1NC(=O)c1cc2nc(-c3ccco3)cc(C(F)(F)Cl)n2n1 | inactive |
| CC(O)C(C)n1ncn(-c2ccc(N3CCN(c4ccc(OCC5COC(Cn6cncn6)(c6ccc(Cl)cc6Cl)O5)cc4)CC3)cc2)c1=O (stereo not drawn) | inactive |
| CN(C)[C@@H]1CCc2[nH]c3ccc(NC(=O)c4ccc(F)cc4)cc3c2C1 | inactive |
| C[C@@H](NC(=O)C(=O)c1c[nH]c2ccc([N+](=O)[O-])cc12)c1ccccc1 | inactive |
| Clc1ncoc1-c1c[nH]c2ccccc12 | inactive |
